Among the data in PubChem BioAssay (Tox21) are Potency values, retold here.

The nature of assay [1]: qHTS assay to identify small molecule antagonists of the estrogen related receptor (ERR) signaling pathway from Tox21 library - cell viability counter screen (AID 1224834). Note: nearly all actives have a fitted effect of over 30% in size. The procedure, abridged: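 Counter screen run in ERR cells (2,000 cells/well): cells pre-incubated 6 h, then treated with compounds for 17.5 h at 37 C. Fluorescence was read 30 min after CellTiter-Fluor addition.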

Assay [2] concerns the target Luciferin 4-monooxygenase (Photinus pyralis) (UniProt P08659). The assay is described as follows: qHTS assay to identify small molecule inhibitors of firefly luciferase (AID 1224835). Note: nearly all actives have a fitted effect of over 25% in size. The essentials:
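Biochemical qHTS: compounds run as interplate titrations against purified firefly enzyme, with D-luciferin and ATP each at its KM concentration. Light output recorded by CCD imaging.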
In general terms: qHTS replaces the single test concentration by a dilution series.

The nature of assay [3]: qHTS assay to identify small molecule agonists of the constitutive androstane receptor (CAR) signaling pathway - cell viability counter screen (AID 1224836). Note: nearly all actives have a fitted effect of over 45% in size. The essentials: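 Multiplexed viability check: HepG2-CYP2B6-hCAR cells, 15-point compound dosing, 0.75 uM PK11195 final, 23 h at 37 C, CellTiter-Fluor fluorescence.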
A short description of assay [4]: qHTS assay to identify small molecule antagonists of the constitutive androstane receptor (CAR) signaling pathway - cell viability counter screen (AID 1224837). Note: nearly all actives have a fitted effect of over 45% in size. The essentials: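 CITCO at 50 nM final was added alongside compounds (15 concentrations) to double-stable hCAR/CYP2B6-2.2kb HepG2 cells. Following 23 hr at 37 C, cell viability was quantified by CellTiter-Fluor fluorescence intensity.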

Assay [5] deals with Nuclear receptor subfamily 1 group I member 3 (Homo sapiens) (UniProt Q14994). Kind of assay: qHTS assay to identify small molecule antagonists of the constitutive androstane receptor (CAR) signaling pathway (AID 1224838). Note: nearly all actives have a fitted effect of over 40% in size. The essentials: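 Inhibition of CITCO-driven (50 nM final) CYP2B6 reporter expression is measured in HepG2 cells stably carrying hCAR. Fifteen compound concentrations are applied for 24 h at 37 C, followed by luciferase luminescence.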

For assay [6] the target is unchanged. Kind of assay: qHTS assay to identify small molecule agonists of the constitutive androstane receptor (CAR) signaling pathway (AID 1224839). Note: nearly all actives have a fitted effect of over 15% in size. The procedure, abridged:
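Using human hepatoma HepG2 cells engineered with hCAR and a CYP2B6-2.2kb reporter, 15-concentration compound series were incubated 24 h alongside PK11195 at 0.75 uM final, with luminescence quantified afterwards.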

Assay [7] can be described thus: qHTS assay to identify small molecule antagonists of the estrogen related receptor signaling pathway with the pleiotropic PPARgamma coactivator (PGC) from Tox21 10K library - cell viability counter screen (AID 1224840; active = well fitted cell-killing curve with a large enough effect in the repeat runs, not every such curve was filed as active; note: nearly all actives have a fitted effect of over 40% in size). The essentials:
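Readout: fluorescence intensity from CellTiter-Fluor after 30 min at 37 C/5% CO2. Preceded by 17.5 h treatment of PGC/ERR cells with DMSO-dissolved compounds, added 6 h post-seeding.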

Assay [8] in a line: qHTS assay to identify small molecule antagonists of the estrogen related receptor signaling pathway with the pleiotropic PPARgamma coactivator (PGC) from Tox21 10K library (AID 1224841; call rule not given here; note: actives are mostly falling curves and most rising ones were filed inactive; nearly all actives have a fitted effect of over 50% in size). The essentials:
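One-Glo luminescence, measured after half an hour at room temperature, quantified reporter output of PGC/ERR cells. These had been plated at 2,000 per well, incubated 6 h, dosed with compounds in DMSO, then kept 18 h at 37 C.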

Assay [9] in a line: qHTS assay to identify small molecule agonists of the estrogen related receptor signaling pathway with the pleiotropic PPARgamma coactivator (PGC) from Tox21 10K library (AID 1224842). Note: nearly all actives have a fitted effect of over 15% in size. The procedure, abridged:
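PGC/ERR reporter cell line, 2,000 cells per well, incubated 6 h at 37 C before 23 nL compound in DMSO was added. After 18 h at 37 C, One-Glo luminescence read following 30 min at room temperature.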

Values joined by “and” are separate entries in the source; they are usually repeats but may differ in a detail not shown here. Identical values can stand only once. Records with an inconclusive call do not appear. Active and inactive are the calls of the source. Unless noted, calls come from the whole dose curve; as a rule, active = well fitted curve in the direction sought with a large enough effect in the repeat runs; inconclusive = weak or mixed curves; inactive = no such curve, though single readings can be large; an effect the other way counts as inactive or inconclusive.
Potency is the fitted concentration of half-maximal effect.

Chain of Nuclear receptor subfamily 1 group I member 3 (Homo sapiens) (Q14994 whole entry, looked up): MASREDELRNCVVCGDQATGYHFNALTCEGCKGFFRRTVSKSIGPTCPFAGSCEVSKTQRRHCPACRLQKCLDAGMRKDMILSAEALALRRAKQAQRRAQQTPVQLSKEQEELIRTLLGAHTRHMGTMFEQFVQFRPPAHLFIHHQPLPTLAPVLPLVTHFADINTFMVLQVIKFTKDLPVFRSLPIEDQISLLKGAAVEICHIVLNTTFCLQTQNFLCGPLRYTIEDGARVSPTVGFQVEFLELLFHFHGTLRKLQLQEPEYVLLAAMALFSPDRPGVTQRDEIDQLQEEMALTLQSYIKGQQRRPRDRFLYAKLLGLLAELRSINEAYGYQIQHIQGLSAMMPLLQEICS
Chain of Luciferin 4-monooxygenase (Photinus pyralis) (P08659 whole entry, looked up): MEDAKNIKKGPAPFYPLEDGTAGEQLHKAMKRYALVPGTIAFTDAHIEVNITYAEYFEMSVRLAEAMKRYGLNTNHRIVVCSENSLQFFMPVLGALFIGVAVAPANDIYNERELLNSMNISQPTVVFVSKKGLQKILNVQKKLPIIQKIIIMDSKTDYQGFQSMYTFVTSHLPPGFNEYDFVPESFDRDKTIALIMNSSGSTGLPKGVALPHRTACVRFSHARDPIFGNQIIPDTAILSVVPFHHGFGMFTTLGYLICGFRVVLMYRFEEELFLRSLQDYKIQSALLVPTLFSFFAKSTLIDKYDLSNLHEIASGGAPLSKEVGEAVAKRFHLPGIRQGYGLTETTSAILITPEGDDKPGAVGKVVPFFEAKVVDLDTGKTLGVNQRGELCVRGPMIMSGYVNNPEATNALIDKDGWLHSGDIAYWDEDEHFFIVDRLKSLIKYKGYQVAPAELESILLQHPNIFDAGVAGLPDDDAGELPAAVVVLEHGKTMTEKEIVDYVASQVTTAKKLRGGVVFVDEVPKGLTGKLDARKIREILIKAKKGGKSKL

As for `OC1(c2ccccc2)CCNCC1`, the Potency result in assay [1], in assay [2], in [3], in assay [4], in [5] and in assay [6] was “inactive” in each case. In addition, the Potency result in assay [7], in [8] and in [9] was “inactive” each time.
For `CC(CN(C)C)C(C)(O)Cc1ccc(Cl)cc1` (centres undefined), the Potency result in [1], in assay [2], in assay [3], in [4], in [5] and in assay [6] was “inactive” throughout. Also, the Potency result in assay [7], in assay [8] and in [9] was “inactive” throughout.
Turning to `Cc1cccc(N(C)C(=S)Oc2ccc3c(c2)CCC3)c1`, the Potency result in assay [1], in assay [2], in assay [3], in assay [4], in assay [5] and in [7] was “inactive” throughout. The Potency result in [8] and in assay [9] was “inactive” in each case. Besides, the Potency in [6] is 23.7 µM (active).
Take `CC(=O)c1cc2ccccc2s1`: the Potency entry in [1], in assay [2], in assay [3], in assay [4], in [5] and in [6] was “inactive” throughout. The Potency entry in [7] is “inactive”.
As to `CC(C)=CC(=O)C=C(C)C`, the Potency entry in assay [1], in assay [2], in assay [3], in assay [4], in [5] and in assay [6] was “inactive” each time. The Potency result in assay [7], in assay [8] and in [9] was “inactive” each time.
`CC(=O)N/N=C/c1ccc([N+](=O)[O-])o1`: the Potency entry in assay [1], in assay [2], in assay [3], in [4], in [5] and in assay [6] was “inactive” each time. Further, the Potency result in assay [7], in [8] and in assay [9] was “inactive” in each case.
For `NC(=O)c1ccncc1`, the Potency entry in assay [1], in assay [2], in [3], in assay [4], in [5] and in [6] was “inactive” each time. In addition, the Potency entry in assay [7], in [8] and in assay [9] was “inactive” each time.
For `CC(C)(C)CC(=O)OCC(=O)[C@@]1(O)CC[C@H]2[C@@H]3CCC4=CC(=O)C=C[C@]4(C)[C@H]3[C@@H](O)C[C@@]21C`, the Potency in [1] was 26.6 µM (active); in assay [8], 23.7 µM (active). For the same compound, the Potency entry in assay [2], in assay [3], in assay [4], in [5], in assay [6] and in assay [7] was “inactive” in each case. For the same compound, the Potency entry in [9] was “inactive”.
`C=CC(C)(CCC=C(C)C)OC(=O)CC(C)C` (centres undefined): the Potency result in [1], in assay [2], in [3], in [4], in assay [5] and in [6] was “inactive” in each case. For the same compound, in assay [7], the Potency entry is “inactive”.
In the case of `COc1ncnc(NS(=O)(=O)c2ccc(N)cc2)c1OC`, the Potency entry in assay [1], in assay [2], in [3], in assay [4], in assay [5] and in [6] was “inactive” in each case. Besides, the Potency entry in assay [7], in assay [8] and in assay [9] was “inactive” each time.
Consider `CC(=O)OCC(=O)NCCCOc1cccc(CN2CCCCC2)c1`, for which the Potency result in assay [1], in [2], in [3], in [4], in assay [5] and in assay [6] was “inactive” in each case. Besides, the Potency result in assay [8] and in assay [9] was “inactive” in each case.
In the case of `CC(C)=CCC/C(C)=C/CC/C(C)=C/CCC(=O)OC/C=C(\C)CCC=C(C)C`, the Potency result in assay [1], in assay [2], in assay [3], in assay [4], in [5] and in assay [6] was “inactive” throughout. Moreover, the Potency result in [7], in assay [8] and in [9] was “inactive” throughout.
Turning to `CCC(=O)C1CC(C(C)C)CC=C1C` (centres undefined), the Potency entry in assay [1], in assay [2], in assay [3], in [4], in assay [5] and in [6] was “inactive” throughout. In addition, the Potency entry in assay [7], in assay [8] and in [9] was “inactive” each time.
Regarding `C=C/C(C)=C/C/C=C(\C)CCC=C(C)C`, the Potency result in assay [1], in assay [2], in [3], in assay [4], in assay [5] and in assay [6] was “inactive” throughout. In addition, the Potency result in assay [8] and in assay [9] was “inactive” throughout.
`O=C1c2ccccc2C(=O)C1c1ccc(Br)cc1`: the Potency result in [1], in [3], in assay [4], in assay [5], in assay [7] and in assay [8] was “inactive” in each case. The figures for the Potency in assay [2], in [6] and in assay [9] were 3.47 µM (active), 29.8 µM (active) and 13.3 µM (active), respectively.
Regarding `CCCCCCC(C)(C)C(=O)O`, the Potency result in assay [1], in [2], in assay [3], in assay [4], in assay [5] and in assay [6] was “inactive” throughout. The Potency entry in [7], in assay [8] and in assay [9] was “inactive” in each case.
Take `CCCCCC#CC(=O)OC`: the Potency result in assay [1], in [2], in assay [3], in assay [4], in assay [5] and in assay [6] was “inactive” in each case. For the same compound, the Potency entry in assay [7], in [8] and in assay [9] was “inactive” in each case.
Turning to `CC(CO)CO`, the Potency entry in assay [1], in assay [2], in assay [3], in [4], in [5] and in assay [6] was “inactive” in each case. In addition, the Potency result in [7], in assay [8] and in assay [9] was “inactive” throughout.
For `C[C@@H]1CC(=O)NN=C1c1ccc(NN=C(C#N)C#N)cc1`, the Potency in assay [1] was 18.8 µM (active) and 13.3 µM (active); in assay [2], 5.49 µM (active) and 9.77 µM (active); in assay [3], 11.9 µM (active); in [4], 11.9 µM (active); in assay [5] it was 21.1 µM (active); in assay [7] it was 26.6 µM (active) and 23.7 µM (active). For the same compound, the Potency in [8] is 4.73 µM (active). Besides, the Potency entry in [6] and in assay [9] was “inactive” each time.
For `CC(CCC(=O)O)C(=O)O` (centres undefined), the Potency result in assay [1], in assay [2], in assay [3], in [4], in [5] and in assay [6] was “inactive” throughout. In addition, the Potency entry in assay [7], in assay [8] and in assay [9] was “inactive” throughout.
`CO/N=C(/C(=O)N[C@@H]1C(=O)N2C(C(=O)O)=C(COC(N)=O)CS[C@H]12)c1ccco1`: the Potency entry in assay [1], in assay [2], in [3], in assay [4], in assay [5] and in assay [6] was “inactive” in each case. Moreover, the Potency result in assay [7] was “inactive”.
Regarding `CCCCCCNC(=O)n1cc(F)c(=O)[nH]c1=O`, the Potency entry in [1], in [2], in assay [3], in [4], in assay [6] and in assay [7] was “inactive” throughout. The Potency entry in assay [8] and in assay [9] was “inactive” in each case. Also, the Potency in assay [5] is 2.11 µM (active).
Take `CCCCC(CC)CN` (centres undefined): the Potency result in assay [1], in assay [2], in [3], in [4], in assay [5] and in assay [6] was “inactive” each time. Further, the Potency result in assay [7], in [8] and in assay [9] was “inactive” in each case.
